Pf Dd2 growth: Plasmodium falciparum Dd2 growth inhibition; P. falciparum Dd2 growth, SYBR Green, 72 h; 4.3% of 120,000 active; Potency, µM (titrated, usually from 28.9 µM), for the others: at the top dose activity, negative = inhibition, most hits filed as inhibitors; AID 1347417; active = well fitted inhibition curve with a large enough effect;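 note: plate controls were DMSO vehicle for no effect and reference drug for full effect; nearly all actives have a fitted effect of over 65% in size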
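Readout: SYBR Green fluorescence, 485 nm excitation, 535 nm emission, after ~16 h lysis at 37C. Before that, Dd2-infected red cells (2.5% hematocrit) grew 72 h with compound, 29 uM top final concentration.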
* marks the source's active call; other numbers are inactive results; i = inactive; [ ] = remark or other dose. Shown is part of a subset that was picked to be rich in hits. Potency is the fitted concentration of half-maximal effect.

SMILES	Pf Dd2 growth
COC[C@@H]1CN(C(=O)Cc2cc(C)no2)C[C@H]1c1ccncc1	16%
COc1ccc(N2CC(C(=O)NCC(F)F)NC2=O)cc1 (configuration not stated)	-8%[44.1 µM]
COCc1nc(C2CCN(C(=O)Nc3ccc4c(c3)OCCO4)C2)no1 (configuration not stated)	-21%
Cc1ccc(NC(=O)N2C[C@@H](F)C[C@H]2C(=O)N2CCc3ccccc3C2)c(C)c1	-22%
Cc1cnc(C2CCOCC2)n1C1CCN(C(=O)Nc2ccc3c(c2)OCCO3)CC1	7.9µM*
Cc1ccc(-c2nc3ncccn3c2Nc2ccc3c(c2)OCCO3)cc1	-21%
CCc1ocnc1C(=O)N1CCC2(CC1)CC(c1ccccc1)CN(C)C2 (configuration not stated)	-20%
Cc1cc(C)c2c(=O)cc(C(=O)Nc3ccc(S(=O)(=O)N(C)Cc4ccccc4)cc3)oc2c1	i
CCCNC(=O)c1c(NC(=O)c2ccc(C)cc2)sc2c1CCCCC2	-2%
CCOc1ccc(CNC(=O)c2[nH]c3ccccc3c2Sc2ccc(C)cc2)cc1	-5%
Cc1c(C)n(C)c2ccc(C(=O)NCCCN3CCCCC3)cc12	i
Cc1cnc(C(=O)N2CCCCCCNC(=O)[C@@H]3C[C@@H](C(=O)N4CCc5ccccc5C4)C[C@@H]32)cn1	-16%
COc1ccc(N2CCN(CC(O)COc3ccccc3C(C)(C)C)CC2)cc1 (configuration not stated)	10%
COCCNC(=O)[C@@H]1Cc2cn(Cc3ccccn3)c3cccc(c23)[C@H](CC(C)C)N1	i
COCCNC(=O)[C@H]1C[C@H](Oc2cccnc2)CN1C(=O)Nc1ccc2c(c1)OCCO2	-4%
CC(=O)N1CCC2(CC1)C(=O)NN=C2c1ccncc1	12%[44.1 µM]
COc1cc(CN2CCCC(c3[nH]ccc3C(N)=O)C2)ccc1F (configuration not stated)	-29%
CC(=O)NC1(C)CCN(Cc2cnc(-c3ccccc3OCc3ccccc3)s2)CC1	11µM*
Cc1cnc(C2CCNC2)n1C(C)C (configuration not stated)	1%
COCCOC1CCN(S(=O)(=O)Cc2ccccc2F)CC1	13%
O=C1CC(c2ccccc2)N(C(=O)CNC(=O)Cn2c(=O)oc3ccccc32)CCCCCCN1 (configuration not stated)	10µM*
COc1ccc(-c2cc(N3CCCC(NC(=O)c4cccc(C(F)(F)F)c4)C3)n[nH]2)cc1 (configuration not stated)	1.3µM*
COc1ccc(C(=O)N2CCCC(c3nc(-c4ccccc4)no3)CCNC(=O)CC2)c(OC)c1 (configuration not stated)	7.1µM*
CCc1ccc(CN2CCC(CO)(CN3CCCC3)CC2)cc1	7.1µM*
Cc1nn2c(c1-c1ccccc1Oc1ccccc1)N(CC1CC1)CCC2	i
SMILES	Pf Dd2 growth
CCCN1CCN(CCCNC(=O)Cn2nc(C)n3c(cc4c(OC)cccc43)c2=O)CC1	-4%
COc1ccc(C2Cn3nnc(-c4nc(-c5ccccc5C)no4)c3CO2)cc1 (configuration not stated)	i
O=C(C1CCCC1)N1CCC(CCOc2ccccc2F)C1 (configuration not stated)	i
Cc1ccc(Oc2c(C(F)(F)F)oc3cc(OCC(=O)NC4CCCCC4)ccc3c2=O)cc1	-30%
Cc1cc(OCCN2CCOCC2)c(C)c2c1CC[C@@H]([C@H](C)C(=O)N1CCOCC1)C2	i
COC[C@@H]1CN(C(=O)CN2CCCC2=O)C[C@H]1c1ccncc1	-18%
Cc1ccccc1C(=O)N1C(C(=O)NC2CC2)COC12CCN(C(=O)c1cccc(Cl)c1)CC2 (configuration not stated)	i
COc1ccc(C(=O)Nc2ccc(-c3noc([C@@H]4CCCN4Cc4ccc(F)c(F)c4)n3)cn2)cc1	i
COc1ccc2nc([C@H]3CCN(C4CCCCC4)C3)[nH]c2c1	-6%[44.1 µM]
COc1ccc(Nc2cc(C(=O)NCCCN3CCN(c4ccccc4F)CC3)c3ccccc3n2)c(OC)c1	10µM*
Cc1ccc(CNC(=O)c2cc3c(N(C)Cc4ccccc4)nc(C)cn3n2)cc1	i
O=C(Nc1ccccc1)C1CC(c2ccccc2)CN(C(=O)NCc2ccccc2)C1 (configuration not stated)	i
COc1cccc(S(=O)(=O)N2CCC3(CC2)CC(N2CCOCC2)CCO3)c1 (configuration not stated)	-3%
COc1ccc(Cn2c(C3CCN(C(=O)c4c(F)cccc4F)CC3)n[nH]c2=O)cc1	-26%
COc1ccc(CN2CC[C@H](c3nc4ccc(C)cc4[nH]3)C2)cc1	i
O=C1NC(=NC2CCCCC2)C2(CCCN(CC3CCCCC3)C2)N1c1cc(F)cc(F)c1 (configuration not stated)	7.9µM*
COCC1CN(C2CCC2)CC12CCN(C(=O)Cn1cccn1)CC2 (configuration not stated)	i
CN1C(=O)C2(CCN(C(=O)CCC3CCCCC3)CC2)c2ccccc21	5µM*
CCCN(CC1CCOC1)S(=O)(=O)c1cc(F)ccc1F (configuration not stated)	-24%
CO[C@H]1C(=O)N(C(C)C)[C@H]1C1CCN(Cc2cccc(F)c2)CC1	-25%

Screening data deposited in PubChem BioAssay by National Center for Advancing Translational Sciences (NCATS).
